Measured values published in ChEMBL document CHEMBL1961873, “Compounds: GSK PKIS; Assays: Nanosyn kinase panel” (2012).

Columns and labels:
[1] = biological target: Sphingosine kinase 1 (Homo sapiens) (UniProt Q9NYA1); conditions: at 1 µM;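 note: mean SPHK1 inhibition value reported from the GSK PKIS kinase panel screen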
[2] = biological target: T1, Sphingosine kinase 2 (Homo sapiens) (UniProt Q9NRA0); conditions: at 0.1 µM
T1 sequence (whole entry): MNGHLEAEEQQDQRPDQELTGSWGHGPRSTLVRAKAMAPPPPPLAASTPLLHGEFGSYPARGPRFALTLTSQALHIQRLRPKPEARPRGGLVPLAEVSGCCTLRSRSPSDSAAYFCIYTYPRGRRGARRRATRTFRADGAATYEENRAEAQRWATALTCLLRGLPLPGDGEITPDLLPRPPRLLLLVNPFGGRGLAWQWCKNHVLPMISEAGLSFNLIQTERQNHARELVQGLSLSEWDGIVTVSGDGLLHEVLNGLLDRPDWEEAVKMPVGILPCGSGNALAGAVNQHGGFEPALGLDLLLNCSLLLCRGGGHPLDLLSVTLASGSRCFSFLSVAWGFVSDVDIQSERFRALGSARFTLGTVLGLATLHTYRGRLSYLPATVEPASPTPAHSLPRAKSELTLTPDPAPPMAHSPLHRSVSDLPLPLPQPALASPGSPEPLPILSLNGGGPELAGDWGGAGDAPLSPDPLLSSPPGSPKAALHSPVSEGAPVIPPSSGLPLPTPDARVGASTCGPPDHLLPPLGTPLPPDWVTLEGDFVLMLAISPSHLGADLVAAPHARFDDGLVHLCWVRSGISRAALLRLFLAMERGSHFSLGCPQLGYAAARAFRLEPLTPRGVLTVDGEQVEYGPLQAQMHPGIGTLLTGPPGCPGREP

[3] = biological target: T1, Sphingosine kinase 2 (Homo sapiens); conditions: at 1 µM
[4] = biological target: Casein kinase II subunit alpha (Homo sapiens) (UniProt P68400); conditions: at 0.1 µM
Sequence of Casein kinase II subunit alpha (Homo sapiens) (P68400 whole entry, looked up): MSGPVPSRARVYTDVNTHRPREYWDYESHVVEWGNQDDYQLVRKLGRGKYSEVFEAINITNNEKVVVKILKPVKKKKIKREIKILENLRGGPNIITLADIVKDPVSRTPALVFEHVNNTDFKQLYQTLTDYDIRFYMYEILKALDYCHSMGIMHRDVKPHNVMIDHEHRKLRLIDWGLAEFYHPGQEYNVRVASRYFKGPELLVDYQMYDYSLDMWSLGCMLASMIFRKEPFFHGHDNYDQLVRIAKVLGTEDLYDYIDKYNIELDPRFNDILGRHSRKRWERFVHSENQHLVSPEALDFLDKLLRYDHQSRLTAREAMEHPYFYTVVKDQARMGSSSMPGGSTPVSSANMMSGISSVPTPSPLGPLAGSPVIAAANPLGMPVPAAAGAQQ

[5] = biological target: Casein kinase II subunit alpha (Homo sapiens) (UniProt P68400); conditions: at 1 µM
[6] = biological target: T2, Inhibitor of nuclear factor kappa-B kinase subunit alpha (Homo sapiens) (UniProt O15111); conditions: at 0.1 µM
T2 sequence (whole entry): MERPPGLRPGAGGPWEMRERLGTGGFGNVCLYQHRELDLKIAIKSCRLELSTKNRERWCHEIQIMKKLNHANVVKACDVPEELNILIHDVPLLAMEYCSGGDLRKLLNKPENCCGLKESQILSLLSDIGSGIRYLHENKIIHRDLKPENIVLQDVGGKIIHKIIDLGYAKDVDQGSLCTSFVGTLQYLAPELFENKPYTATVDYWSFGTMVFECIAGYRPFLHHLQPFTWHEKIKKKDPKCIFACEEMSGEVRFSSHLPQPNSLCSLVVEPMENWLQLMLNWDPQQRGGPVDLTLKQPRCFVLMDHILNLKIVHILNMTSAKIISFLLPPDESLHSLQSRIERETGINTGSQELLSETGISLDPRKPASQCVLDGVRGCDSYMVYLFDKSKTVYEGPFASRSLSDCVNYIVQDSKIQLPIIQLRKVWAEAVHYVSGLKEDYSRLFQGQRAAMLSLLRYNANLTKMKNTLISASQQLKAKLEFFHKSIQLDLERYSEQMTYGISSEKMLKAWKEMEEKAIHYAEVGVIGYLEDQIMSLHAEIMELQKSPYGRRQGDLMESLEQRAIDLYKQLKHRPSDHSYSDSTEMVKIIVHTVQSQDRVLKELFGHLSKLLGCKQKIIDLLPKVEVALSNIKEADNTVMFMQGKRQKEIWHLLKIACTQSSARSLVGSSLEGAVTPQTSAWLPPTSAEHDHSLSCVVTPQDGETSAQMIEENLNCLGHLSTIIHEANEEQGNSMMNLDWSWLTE

[7] = biological target: T2, Inhibitor of nuclear factor kappa-B kinase subunit alpha (Homo sapiens); conditions: at 1 µM
[8] = biological target: T3, Inhibitor of nuclear factor kappa-B kinase subunit beta (Homo sapiens) (UniProt O14920); conditions: at 0.1 µM
T3 sequence (whole entry): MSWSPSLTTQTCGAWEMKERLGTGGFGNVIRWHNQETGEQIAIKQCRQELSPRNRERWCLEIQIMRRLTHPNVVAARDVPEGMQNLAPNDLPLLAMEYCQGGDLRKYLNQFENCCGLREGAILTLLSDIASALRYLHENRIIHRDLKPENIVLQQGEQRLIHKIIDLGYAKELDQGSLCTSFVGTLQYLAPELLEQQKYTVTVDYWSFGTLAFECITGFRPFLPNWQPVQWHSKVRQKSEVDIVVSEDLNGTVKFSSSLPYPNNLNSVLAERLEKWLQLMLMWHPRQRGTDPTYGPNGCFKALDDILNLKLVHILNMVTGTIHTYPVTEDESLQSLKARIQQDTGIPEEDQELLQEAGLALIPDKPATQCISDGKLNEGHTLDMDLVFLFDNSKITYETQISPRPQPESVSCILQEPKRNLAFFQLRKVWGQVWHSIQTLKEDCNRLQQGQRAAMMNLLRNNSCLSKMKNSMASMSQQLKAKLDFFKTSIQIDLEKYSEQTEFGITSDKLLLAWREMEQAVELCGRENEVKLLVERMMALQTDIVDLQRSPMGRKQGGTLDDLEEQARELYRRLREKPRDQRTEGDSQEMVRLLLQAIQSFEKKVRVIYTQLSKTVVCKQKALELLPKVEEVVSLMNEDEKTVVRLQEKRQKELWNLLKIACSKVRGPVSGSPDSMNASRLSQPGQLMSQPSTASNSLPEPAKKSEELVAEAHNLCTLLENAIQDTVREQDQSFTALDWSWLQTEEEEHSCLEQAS

[9] = biological target: T3, Inhibitor of nuclear factor kappa-B kinase subunit beta (Homo sapiens); conditions: at 1 µM
[10] = biological target: T4, Inhibitor of nuclear factor kappa-B kinase subunit epsilon (Homo sapiens) (UniProt Q14164); conditions: at 0.1 µM
T4 sequence (whole entry): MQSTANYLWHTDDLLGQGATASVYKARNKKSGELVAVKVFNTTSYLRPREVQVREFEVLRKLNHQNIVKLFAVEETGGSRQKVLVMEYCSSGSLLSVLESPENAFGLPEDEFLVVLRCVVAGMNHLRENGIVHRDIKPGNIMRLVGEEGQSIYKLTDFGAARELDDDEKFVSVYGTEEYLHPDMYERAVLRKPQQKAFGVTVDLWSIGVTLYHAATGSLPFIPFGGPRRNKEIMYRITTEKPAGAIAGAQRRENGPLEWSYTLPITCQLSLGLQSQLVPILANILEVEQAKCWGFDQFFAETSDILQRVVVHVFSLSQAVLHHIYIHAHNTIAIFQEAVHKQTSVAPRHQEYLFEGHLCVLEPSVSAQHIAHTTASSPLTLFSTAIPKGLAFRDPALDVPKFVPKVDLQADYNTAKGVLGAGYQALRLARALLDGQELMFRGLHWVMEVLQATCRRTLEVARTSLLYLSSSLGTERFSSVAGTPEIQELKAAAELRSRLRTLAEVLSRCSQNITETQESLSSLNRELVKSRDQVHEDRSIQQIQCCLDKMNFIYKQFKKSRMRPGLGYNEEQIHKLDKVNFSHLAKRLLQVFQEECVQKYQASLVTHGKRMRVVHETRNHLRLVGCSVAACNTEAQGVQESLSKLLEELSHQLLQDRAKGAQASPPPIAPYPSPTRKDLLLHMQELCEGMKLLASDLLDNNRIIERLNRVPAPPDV

[11] = biological target: T4, Inhibitor of nuclear factor kappa-B kinase subunit epsilon (Homo sapiens); conditions: at 1 µM
[12] = biological target: T5, Serine/threonine-protein kinase Nek1 (Homo sapiens) (UniProt Q96PY6); conditions: at 0.1 µM
T5 sequence (whole entry): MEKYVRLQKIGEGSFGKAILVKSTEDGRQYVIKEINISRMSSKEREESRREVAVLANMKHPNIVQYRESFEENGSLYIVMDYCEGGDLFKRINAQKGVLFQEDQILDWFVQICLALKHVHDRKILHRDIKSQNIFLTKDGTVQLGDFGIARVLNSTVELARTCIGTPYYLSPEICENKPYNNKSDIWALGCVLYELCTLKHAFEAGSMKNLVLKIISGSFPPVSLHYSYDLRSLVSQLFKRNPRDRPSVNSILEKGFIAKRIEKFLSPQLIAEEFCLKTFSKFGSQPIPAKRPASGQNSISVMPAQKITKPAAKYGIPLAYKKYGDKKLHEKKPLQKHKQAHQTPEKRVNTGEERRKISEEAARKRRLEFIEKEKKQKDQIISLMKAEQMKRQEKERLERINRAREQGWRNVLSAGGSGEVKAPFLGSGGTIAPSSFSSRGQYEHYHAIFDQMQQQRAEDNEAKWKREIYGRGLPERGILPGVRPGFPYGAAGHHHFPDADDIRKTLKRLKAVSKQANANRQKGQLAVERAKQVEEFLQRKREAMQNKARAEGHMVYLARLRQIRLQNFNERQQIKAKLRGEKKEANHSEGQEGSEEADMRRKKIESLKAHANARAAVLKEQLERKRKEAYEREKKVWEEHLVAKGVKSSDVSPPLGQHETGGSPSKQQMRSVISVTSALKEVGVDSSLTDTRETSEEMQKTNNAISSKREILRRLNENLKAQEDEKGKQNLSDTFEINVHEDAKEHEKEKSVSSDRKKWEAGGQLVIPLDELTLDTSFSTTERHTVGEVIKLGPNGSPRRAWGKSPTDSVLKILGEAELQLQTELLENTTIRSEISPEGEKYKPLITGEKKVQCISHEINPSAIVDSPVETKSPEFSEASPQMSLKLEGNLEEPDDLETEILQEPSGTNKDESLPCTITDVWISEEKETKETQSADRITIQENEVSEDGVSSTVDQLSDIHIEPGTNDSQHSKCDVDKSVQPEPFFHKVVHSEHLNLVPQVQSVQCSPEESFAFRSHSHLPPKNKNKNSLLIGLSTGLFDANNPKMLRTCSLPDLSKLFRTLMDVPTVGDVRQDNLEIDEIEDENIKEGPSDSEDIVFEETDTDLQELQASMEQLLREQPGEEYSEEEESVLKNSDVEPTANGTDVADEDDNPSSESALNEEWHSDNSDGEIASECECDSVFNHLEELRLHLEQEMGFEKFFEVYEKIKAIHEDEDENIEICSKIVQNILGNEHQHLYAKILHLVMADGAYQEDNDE

[13] = biological target: T5, Serine/threonine-protein kinase Nek1 (Homo sapiens); conditions: at 1 µM
[14] = biological target: T6, Serine/threonine-protein kinase Nek2 (Homo sapiens) (UniProt P51955); conditions: at 0.1 µM
T6 sequence (whole entry): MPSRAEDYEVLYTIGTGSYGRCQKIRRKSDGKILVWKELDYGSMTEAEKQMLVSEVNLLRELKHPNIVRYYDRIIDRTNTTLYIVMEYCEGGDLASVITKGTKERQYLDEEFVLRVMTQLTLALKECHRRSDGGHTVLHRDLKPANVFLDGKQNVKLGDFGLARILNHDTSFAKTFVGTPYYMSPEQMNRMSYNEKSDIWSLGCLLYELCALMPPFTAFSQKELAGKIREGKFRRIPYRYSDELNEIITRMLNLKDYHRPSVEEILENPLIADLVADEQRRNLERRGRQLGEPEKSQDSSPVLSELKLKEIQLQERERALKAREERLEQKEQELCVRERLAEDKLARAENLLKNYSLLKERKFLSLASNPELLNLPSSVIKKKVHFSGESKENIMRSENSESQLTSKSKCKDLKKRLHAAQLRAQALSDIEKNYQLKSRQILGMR

[15] = biological target: T6, Serine/threonine-protein kinase Nek2 (Homo sapiens); conditions: at 1 µM
[16] = biological target: Serine/threonine-protein kinase Nek6 (Homo sapiens) (UniProt Q9HC98); conditions: at 0.1 µM
Sequence of Serine/threonine-protein kinase Nek6 (Homo sapiens) (Q9HC98 whole entry): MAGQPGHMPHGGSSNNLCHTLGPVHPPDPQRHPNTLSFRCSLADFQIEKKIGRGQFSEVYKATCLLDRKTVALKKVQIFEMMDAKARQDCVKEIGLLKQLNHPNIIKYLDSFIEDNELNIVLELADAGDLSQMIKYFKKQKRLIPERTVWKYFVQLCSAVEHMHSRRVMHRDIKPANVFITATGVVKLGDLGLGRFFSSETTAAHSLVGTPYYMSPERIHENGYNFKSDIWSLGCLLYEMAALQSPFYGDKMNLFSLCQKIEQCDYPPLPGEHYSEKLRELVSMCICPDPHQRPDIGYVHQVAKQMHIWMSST

[17] = biological target: Serine/threonine-protein kinase Nek6 (Homo sapiens) (UniProt Q9HC98); conditions: at 1 µM
[18] = biological target: Serine/threonine-protein kinase Nek7 (Homo sapiens) (UniProt Q8TDX7); conditions: at 0.1 µM
Sequence of Serine/threonine-protein kinase Nek7 (Homo sapiens) (Q8TDX7 whole entry, looked up): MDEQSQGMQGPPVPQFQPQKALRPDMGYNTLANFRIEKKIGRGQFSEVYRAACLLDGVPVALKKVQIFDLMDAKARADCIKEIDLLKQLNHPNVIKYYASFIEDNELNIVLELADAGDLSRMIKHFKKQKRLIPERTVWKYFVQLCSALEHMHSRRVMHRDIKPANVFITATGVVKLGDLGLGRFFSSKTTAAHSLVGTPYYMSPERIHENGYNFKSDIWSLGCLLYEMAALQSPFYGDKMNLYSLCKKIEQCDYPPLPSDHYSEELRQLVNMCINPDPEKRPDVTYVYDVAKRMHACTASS

[19] = biological target: Serine/threonine-protein kinase Nek7 (Homo sapiens) (UniProt Q8TDX7); conditions: at 1 µM
[20] = biological target: T7, Serine/threonine-protein kinase Nek9 (Homo sapiens) (UniProt Q8TD19); conditions: at 0.1 µM;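 note: reported value is the mean percent inhibition of NEK9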
T7 sequence (whole entry): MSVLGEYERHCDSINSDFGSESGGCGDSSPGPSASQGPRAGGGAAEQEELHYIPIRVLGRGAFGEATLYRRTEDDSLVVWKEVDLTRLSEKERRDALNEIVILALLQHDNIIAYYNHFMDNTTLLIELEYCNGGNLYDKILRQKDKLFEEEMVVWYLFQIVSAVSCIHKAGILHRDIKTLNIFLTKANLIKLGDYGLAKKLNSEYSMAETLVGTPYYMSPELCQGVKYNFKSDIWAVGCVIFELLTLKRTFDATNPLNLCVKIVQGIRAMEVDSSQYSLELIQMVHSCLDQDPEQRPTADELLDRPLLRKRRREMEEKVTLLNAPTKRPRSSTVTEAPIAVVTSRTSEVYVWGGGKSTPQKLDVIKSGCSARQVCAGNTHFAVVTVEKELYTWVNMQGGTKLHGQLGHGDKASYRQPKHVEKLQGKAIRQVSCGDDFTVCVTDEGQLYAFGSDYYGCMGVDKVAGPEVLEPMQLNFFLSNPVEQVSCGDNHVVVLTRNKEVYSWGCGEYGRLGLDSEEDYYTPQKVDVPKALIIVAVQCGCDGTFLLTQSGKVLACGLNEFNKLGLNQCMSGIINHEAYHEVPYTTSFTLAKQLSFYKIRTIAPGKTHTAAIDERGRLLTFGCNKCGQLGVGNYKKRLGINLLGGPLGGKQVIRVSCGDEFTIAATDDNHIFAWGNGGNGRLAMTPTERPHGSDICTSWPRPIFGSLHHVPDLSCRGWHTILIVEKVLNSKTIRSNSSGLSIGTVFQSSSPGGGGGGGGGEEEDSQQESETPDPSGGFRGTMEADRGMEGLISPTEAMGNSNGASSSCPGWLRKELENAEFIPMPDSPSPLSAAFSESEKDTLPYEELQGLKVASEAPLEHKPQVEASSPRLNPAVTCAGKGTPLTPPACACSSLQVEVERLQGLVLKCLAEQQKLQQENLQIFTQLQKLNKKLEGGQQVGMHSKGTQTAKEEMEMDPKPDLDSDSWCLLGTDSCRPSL

Sequence of Sphingosine kinase 1 (Homo sapiens) (Q9NYA1 whole entry): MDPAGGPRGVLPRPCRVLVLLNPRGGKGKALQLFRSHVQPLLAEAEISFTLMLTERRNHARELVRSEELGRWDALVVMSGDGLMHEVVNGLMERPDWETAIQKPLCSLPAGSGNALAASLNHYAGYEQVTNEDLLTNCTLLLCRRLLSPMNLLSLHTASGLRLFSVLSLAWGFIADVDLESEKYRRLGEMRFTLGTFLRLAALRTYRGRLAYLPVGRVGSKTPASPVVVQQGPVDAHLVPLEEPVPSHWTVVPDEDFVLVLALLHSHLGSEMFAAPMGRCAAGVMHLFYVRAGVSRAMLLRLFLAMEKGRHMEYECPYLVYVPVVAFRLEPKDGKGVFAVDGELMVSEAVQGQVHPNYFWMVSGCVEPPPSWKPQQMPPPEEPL

Structure (SMILES) | inhibition [1] [%] | inhibition [2] [%] | inhibition [3] [%] | inhibition [4] [%] | inhibition [5] [%] | inhibition [6] [%] | inhibition [7] [%] | inhibition [8] [%] | inhibition [9] [%] | inhibition [10] [%] | inhibition [11] [%] | inhibition [12] [%] | inhibition [13] [%] | inhibition [14] [%] | inhibition [15] [%] | inhibition [16] [%] | inhibition [17] [%] | inhibition [18] [%] | inhibition [19] [%] | inhibition [20] [%]
O=C1NC(=O)C(c2ccccc2Cl)=C1Nc1cccc(O)c1 | -1.02 | 0.69 | -0.36 | 0.98 | 0.1 | 3.36 | 1.21 | 3.78 | 3.39 | 1.96 | 5.16 | 1.26 | 2.01 | 3.03 | 3.05 | 1.73 | -0.89 | 4.66 | 2.35 | 2.76
COc1ccc(-c2ccncc2)cc1C(N)=O | -0.74 | 0.88 | -0.67 | – | 4.44 | 2.55 | 9.39 | 4.74 | 7.06 | 5.87 | 6.43 | 3.59 | 6.47 | 5.42 | 6.48 | -0.26 | 1.43 | 3.68 | 8.72 | 4.72
